Results on 15 compounds are retold here after the supplement of paper PMC6522484.

The subject of experiment [1] is DLD1. Briefly: cell viability (CellTiter-Glo) relative to plate median (fraction of plate median); higher = more viable cells. As to conditions: 5 µM; treatment time 24 h; reporter: 7TFP. The method, boiled down:
(§1)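 Library compounds were added at a final concentration of 5 µM for 24 h to colorectal cancer cells stably transduced with a lentiviral TCF/Wnt firefly luciferase reporter. Reported values are firefly luciferase or CellTiterGlo luminescence, normalised per well to the plate median. Each value averages two independent replicates.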
On the technique in general: In ATP-based viability assays light output follows the ATP content of the culture.

Another experiment has as its system HCT116. Described as above. Particulars: 5 µM; treatment time 24 h; reporter: TCF4/Wnt. The method, boiled down:
as §1

Experiment [2] concerns SW480. The experiment is described as above. Particulars: 5 µM; treatment time 24 h; reporter: 7TFP. Put shortly: as §1
Experiment [3] deals with DLD1. Briefly: TCF/Wnt firefly luciferase reporter signal relative to plate median (fraction of plate median); higher = higher Wnt reporter signal. Particulars: 5 µM; treatment time 24 h; reporter: 7TFP. Put shortly:
as §1
For orientation: Reporter assays use an easily measured gene product as a stand-in for the process of interest.

Experiment [4] has as its system SW480. The description is as above. As to conditions: 5 µM; treatment time 24 h; reporter: 7TFP. Put shortly:
as §1

± gives the standard deviation of the averaged measurements.

For the compound `NC[C@H]1O[C@H](O[C@H]2[C@H](O)[C@@H](O[C@H]3O[C@H](CO)[C@@H](O)[C@H](N)[C@H]3O)[C@H](N)C[C@@H]2N)[C@H](N)[C@@H](O)[C@@H]1O`, the cell viability in the experiment on DLD1 [1] is 1.11 ± 0.028; with HCT116, 0.997 ± 0.033; with SW480 [2] it was 1.02 ± 0.052. The “TCF/Wnt firefly luciferase reporter signal” value in the experiment on DLD1 [3] worked out at 1.03 ± 0.035; with SW480 [4] it was 1.01 ± 0.021.

As for `CC1(C)CC23C(=O)CCC(O)C2(C)CCC13` (stereo not given), the cell viability in the experiment on DLD1 [1] worked out at 1.05 ± 0.15; in the experiment with HCT116 it was 1.065 ± 0.0071; in the experiment with SW480 [2], 1.01 ± 0.049. For the same compound, the results for the “TCF/Wnt firefly luciferase reporter signal” value in the experiment on DLD1 [3] and in the experiment with SW480 [4] were 0.942 ± 0.11 and 1.04 ± 0.074, respectively.

Consider `COC(=O)C[C@H]1C(C)(C)[C@@H](O)[C@@H]2CC3=C4C=C(OC)O[C@@H](c5ccoc5)[C@]4(C)CCC3[C@@]1(C)C2=O` (stereo partly drawn) [3-DEOXO-3beta-HYDROXYMEXICANOLIDE 16-ENOL ETHER], for which the cell viability with DLD1 [1] was 0.931 ± 0.11; with HCT116 it was 0.91 ± 0.036; with SW480 [2] it was 0.919 ± 0.018. For the same compound, the “TCF/Wnt firefly luciferase reporter signal” value in the experiment with DLD1 [3] was 0.946 ± 0.07; in the experiment on SW480 [4], 0.921 ± 0.064.

Regarding `COc1ccc2c(C)cc(=O)oc2c1`, the cell viability in the experiment with DLD1 [1] was found to be 0.974 ± 0.027; with HCT116, 0.962 ± 0.022; in the experiment with SW480 [2], 0.939 ± 0.0071. Also, the “TCF/Wnt firefly luciferase reporter signal” value came to 0.803 ± 0.14 in the experiment with DLD1 [3] and 0.869 ± 0.099 with SW480 [4].

As to `C/C=C/C=C/c1cc2cc3c(c(O)c2c(=O)[nH]1)C1(CC3)C(O)=c2c(=O)c3c(=O)cc(OC)c(=O)c=3c(=O)c2=C1O` (stereo not given) [Fredericamycin], the cell viability with DLD1 [1] turned out to be 1.03 ± 0.042; with HCT116, 0.934 ± 0.022; in the experiment with SW480 [2], 1.04 ± 0.076. The “TCF/Wnt firefly luciferase reporter signal” value was 1.06 ± 0.21 with DLD1 [3] and 0.981 ± 0.084 with SW480 [4].

On to `CC(=O)Nc1ccc(O)cc1`, for which the cell viability in the experiment with DLD1 [1] came to 0.935 ± 0.028; with HCT116, 0.948 ± 0.14; in the experiment on SW480 [2] it was 0.996 ± 0.02. For the same compound, the “TCF/Wnt firefly luciferase reporter signal” value with DLD1 [3] worked out at 0.923 ± 0.12; in the experiment with SW480 [4], 1.05 ± 0.071.

Take `CC(C)=CCc1cccc2c(C[C@@H]3NC(=O)[C@H](C)NC3=O)c[nH]c12` [Terezine D]: the cell viability was 1.03 ± 0.021 in the experiment on DLD1 [1], 0.9635 ± 0.0021 with HCT116 and 0.981 ± 0.084 in the experiment on SW480 [2]. The “TCF/Wnt firefly luciferase reporter signal” value in the experiment with DLD1 [3] was 1.12 ± 0.31; in the experiment on SW480 [4], 0.92 ± 0.0099.

Regarding `COc1ccc(/C=C/C(=O)c2cc(O)ccc2O)cc1`, the cell viability worked out at 0.979 ± 0.044 in the experiment on DLD1 [1], 0.959 ± 0.073 in the experiment on HCT116 and 0.98 ± 0.029 with SW480 [2]. Moreover, the “TCF/Wnt firefly luciferase reporter signal” value in the experiment with DLD1 [3] was determined as 1.18 ± 0.014; with SW480 [4] it was 1.05 ± 0.17.

As to `C=CC(C)(O)CCC1C(=C)CC(OC(C)=O)C2C(C)(C)CCCC12C` (stereo not given), the cell viability in the experiment on DLD1 [1] was found to be 0.929 ± 0.03; with HCT116 it was 0.908 ± 0.041; in the experiment with SW480 [2] it was 0.971 ± 0.033. Also, the “TCF/Wnt firefly luciferase reporter signal” value in the experiment on DLD1 [3] was 0.798 ± 0.013; in the experiment with SW480 [4] it was 0.87 ± 0.17.

As to `COc1cc(O)c(C(=O)/C=C/c2ccc(OC)c(O)c2)c(OC)c1`, the cell viability with DLD1 [1] turned out to be 1.06 ± 0.098; in the experiment with HCT116, 0.975 ± 0.093; in the experiment on SW480 [2], 1.1 ± 0.042. In addition, the “TCF/Wnt firefly luciferase reporter signal” value in the experiment with DLD1 [3] was found to be 0.975 ± 0.064; in the experiment with SW480 [4], 0.8395 ± 0.00071.

Regarding `Nc1nnc(-c2cccc(Cl)c2Cl)c(N)n1`, the cell viability with DLD1 [1] was found to be 1.05 ± 0.05; in the experiment with HCT116, 1.04 ± 0.069; in the experiment with SW480 [2], 0.975 ± 0.05. The figures for the “TCF/Wnt firefly luciferase reporter signal” value in the experiment on DLD1 [3] and in the experiment on SW480 [4] were 0.923 ± 0.018 and 0.985 ± 0.036, respectively.

With `NC(=O)NC(=O)Cc1ccccc1`, the values for the cell viability in the experiment on DLD1 [1], with HCT116 and with SW480 [2] were 1.02 ± 0.014, 1.16 ± 0.035 and 1.02 ± 0.037, respectively. Further, the “TCF/Wnt firefly luciferase reporter signal” value in the experiment with DLD1 [3] is 1.12 ± 0.064; with SW480 [4] it was 0.94 ± 0.08.

On to `OC[C@H]1O[C@@H](O[C@@H]2[C@@H](CO)OC(O)(CO)[C@H]2O)[C@H](O)[C@@H](O)[C@H]1O` (mixture of isomers), for which the cell viability with DLD1 [1] is 0.999 ± 0.0014; with HCT116, 0.99 ± 0.028; in the experiment on SW480 [2], 0.984 ± 0.0028. Besides, the “TCF/Wnt firefly luciferase reporter signal” value with DLD1 [3] turned out to be 1.07 ± 0.18; in the experiment with SW480 [4], 1.02 ± 0.034.

On to `CCCCCC/C=C\CCCCCCCc1cccc(O)c1C(=O)O`, for which the cell viability in the experiment on DLD1 [1] was 1.05 ± 0.14; with HCT116, 1.08 ± 0.028; with SW480 [2], 1.05 ± 0.042. Further, the figures for the “TCF/Wnt firefly luciferase reporter signal” value with DLD1 [3] and in the experiment with SW480 [4] were 0.985 ± 0.14 and 0.996 ± 0.021, respectively.

`Cc1cccc(Nc2ccccc2C(=O)O)c1C`: the cell viability with DLD1 [1] turned out to be 1.03 ± 0.1; with HCT116, 1 ± 0.038; in the experiment on SW480 [2], 1.07 ± 0.014. Moreover, the “TCF/Wnt firefly luciferase reporter signal” value in the experiment with DLD1 [3] amounted to 0.927 ± 0.052; in the experiment on SW480 [4], 1.01 ± 0.089.
